The list is not random: actives were taken first. Their share in the collection is about 21%.
Pf growth 48h: P. falciparum growth inhibition at 48 hours (one generation); P. falciparum luciferase growth in erythrocytes, 48 h; Potency, µM (doses to about 28.7 µM), inactives show at the highest dose activity change, negative = inhibition, actives largely listed as inhibitors; 310,000 compounds, 5.9% hits; AID 504832; note: potency is the fitted concentration of half-maximal effect; % is set by controls: 0 for no effect and ±100 for the full control effect
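Firefly luciferase activity from engineered P. falciparum reports growth; inhibitors lower the luminescent signal. Cultures contained 2% hematocrit erythrocytes at 0.1% final parasitemia.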
Cycloheximide cs: counter-screen hit for Shiga toxin inhibitors, cycloheximide | cell reporter, cycloheximide protein synthesis inhibition counterscreen | max response, % | 300,000 compounds, 12% hits | AID 2314; in the data active = max response mostly above about 13%, no sharp cut-off; inactive = mostly below about 14%; note: read at 38.3 µM for the half of the compounds with a filed dose; 0% is about no effect
Shiga toxin inh: Shiga toxin inhibition; Vero cells, Shiga toxin protein synthesis inhibition reporter; inhibition, % at 38.7 µM; 290,000 compounds, 9.2% hits; AID 2315; in the data active = inhibition mostly above about 28%, no sharp cut-off; inactive = mostly below about 43%; note: 0% is about no effect
Pf growth 96h: P. falciparum growth inhibition at 96 hours; P. falciparum luciferase reporter growth, 96 h; Potency, µM (titrated, usually from 28.7 µM), for inactives: top-dose activity change, negative = inhibition, most hits filed as inhibitors; 320,000 compounds, 6.9% hits; note: potency is the fitted concentration of half-maximal effect; % is set by controls: 0 for no effect and ±100 for the full control effect
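Plates of compound plus infected erythrocytes (2% hematocrit, 0.05% parasitemia final) incubate 96 hours, 37 C, 5% CO2. Detection reagent added; reduced luminescence from the parasites' luciferase reporter flags inhibition.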
AMA1-RON2 inh: AMA1-RON2 (P. falciparum) interaction inhibition; AlphaScreen AMA1-biotinylated RON2 peptide binding; Potency, µM (doses to about 58.2 µM), for inactives: at the top dose activity change, negative = inhibition, most hits filed as inhibitors; 360,000 compounds, 0.2% hits; AID 720542;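 note: potency is the fitted concentration of half-maximal effect; 0% = vehicle wells and -100% = peptide control; nearly all actives have a fitted effect of over 45% in size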
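AMA1 (3D7) with his tag at 25 nM final met compounds first, then biotinylated RON2 peptide at 25 nM; detection used donor plus acceptor beads, 10 µg/mL apiece, read by AlphaScreen after 30 min at room temperature.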
HCV inhibitor: blocks hepatitis C virus; Huh7.5.1 HCVcc-Cre infection, luciferase reporter, 44 h; Potency, µM (doses to about 41.8 µM), for inactives: at the top dose activity change, negative = inhibition, usual class: inhibitors; AID 651820; 340,000 compounds, 3.4% hits; note: potency is the fitted concentration of half-maximal effect; % is set by controls: 0 for no effect and ±100 for the full control effect
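Luciferase read-out (15 sec integration) after a 15 min room-temperature substrate step quantifies HCVcc-Cre infection. Cells, 1,000 per well, had compound added 4 h post-plating, then virus at ~0.5 moi, and were cultured 44 h.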
An asterisk follows results filed as active; ? = inconclusive; . = no result given; [ ] = dose if it differs, or a comment. Unless noted, calls come from the whole dose curve; as a rule, active = well fitted curve in the direction sought with a large enough effect; inconclusive = small, poorly fitted or top-dose-only effect, or another doubt; inactive = no such curve, though single readings can be large; an effect the other way counts as inactive or inconclusive.

SMILES | Pf growth 48h | Cycloheximide cs | Shiga toxin inh | Pf growth 96h | AMA1-RON2 inh | HCV inhibitor
CCN(CC)CCN1C(=O)C2C(C(=O)Nc3cc(C)cc(C)c3)C3C=CC2(O3)C1C(=O)NC1CCCCC1 (stereo unspecified) | -17.0% | -2.3 | 1.7 | 31.7% | -8.1% | -28.5%
OC1(c2ccc(Br)cc2)CN(c2ccccc2)C2=[N+]1CCS2 (stereo unspecified) | ? | -1.1 | -21.2 | ? | -17.3% | ?
COCCn1c(SCC(=O)N2CC(=O)Nc3ccccc32)nc2ccccc2c1=O | ? | 5.0 | 23.9 | ? | -6.6% | 1.1%
CCn1c(/C=C/c2ccc(F)cc2)nc2ccccc2c1=O | ? | 1.4 | . | ? | 6.7% | -4.2%
COc1ccc(C2CC(c3c(O)cc(C)oc3=O)=NCCS2)c(OC)c1 (stereo unspecified) | -6.7% | 24.3 | 36.3 | 11.6% | 4.5% | ?
CCN(CC)S(=O)(=O)c1ccc(OC)c(NC(=O)Cc2cccs2)c1 | -3.9% | 32.3* | -11.4 | 20.5% | -9.4% | 14.7%
O=C(Nc1cccc(Br)c1)c1ccc(CSc2ccccc2)cc1 | 71.1% | 13.3 | 47.1 | -21.6% | 8.1% | -8.4%
Cc1cccc(C)c1NC(=O)C(c1ccccc1)N1CCN(C(=O)c2ccco2)CC1 (stereo unspecified) | ? | -3.6 | -12.6 | . | 7.9% | -8.0%
Cc1cc(C)c(NC(=S)N(CCCN2CCN(C)CC2)Cc2cccs2)c(C)c1 | -30.0% | 0.8 | -14.7 | 10.4µM* | -1.8% | ?
COc1cccc(-c2nnc(SCC(=O)N3CCOCC3)o2)c1 | 46.9% | 22.1* | 31.7 | 11.7µM* | -0.9% | -5.7%
CC1COC2=C1C(=O)C(=O)c1c2ccc2c1CCCC2(C)C (stereo unspecified) | . | 35.5 | 52.6* | . | . | .
O=C(CCn1c(=O)oc2ccccc21)Nc1ccc2c(c1)OCCO2 | 34.0% | 71.3* | 79.8* | -7.8% | -4.2% | 11.9%
Cc1cccc(C(=O)NNC2=C(C(=O)C(F)(F)F)CCC2)c1O | -7.3% | 15.3 | 16.8 | . | -8.6% | -13.6%
CC(C(=O)O)n1cc(Cl)cn1 (stereo unspecified) | 5.5% | -4.5 | -5.0 | 40.8% | 11.1% | 4.47µM*
CCN1CCN(C(=O)C(C)Sc2nc3nc(C)cc(C)n3n2)CC1 (stereo unspecified) | . | . | . | . | -4.6% | 1.8%
CN(C)CC/C=C1\c2ccccc2Sc2ccc(Cl)cc21 | 15.1µM* | -2.8 | -9.2 | 13.5µM* | -25.7% | ?
Cc1c(O)ccc(C(=O)COc2ccccc2F)c1O | 14.3% | 30.0* | 85.9* | ? | 0.0% | 2.1%
CCC(=O)Nc1c(-c2ccc(C)cc2)nc2ccc(C)cn12 | ? | 4.1 | 2.2 | 11.7µM* | -19.7% | 4.7%
CSc1ncccc1C(=O)OCc1ccc([N+](=O)[O-])cc1 | 15.5% | 31.6 | 30.3 | ? | -6.3% | ?
O=S(=O)(c1ccc(Br)s1)N1CCN(c2ccnc3cc(Cl)ccc23)CC1 | ? | 15.2* | 25.0 | ? | -16.7% | ?
S=C(NCCc1ccccc1)Nc1ccc(Cl)cc1Cl | -4.7% | 34.4* | 60.8* | 40.8% | 92.0% | -18.9%
CCOC(=O)N1CCN(C(=O)C[C@@H]2C[C@@]3(C(=O)OC)CC(C)(C)CC=C3N(Cc3ccccc3)C2=O)CC1 | . | . | . | . | -1.3% | .
COc1ccc(C(=O)O/N=C(\C)c2ccccc2)cc1 | 205.5% | 16.5 | 21.4 | 20.5%[5.75 µM] | 8.4% | 9.2%
O=C(COc1ccc(F)cc1Cl)Nc1nc(-c2ccccn2)cs1 | ? | . | . | 13.1µM* | . | ?
Clc1ccc(CCNc2ncnc3nc[nH]c23)cc1 | -3.9% | 14.2 | 30.2 | ? | 26.1% | 10µM*
Cc1ccc(C(=O)N2CCCC2)cc1S(=O)(=O)N1CCCCC1 | 1.8% | 13.1 | -4.9 | -19.7% | -16.5% | 13.0%
CCC(C)(C)C1CCC2(CC1)NC(=O)N(CC(=O)NCCc1ccc(OC)c(OC)c1)C2=O (stereo unspecified) | 11.7µM* | . | . | ? | -7.7% | ?

High-throughput results (PubChem BioAssay)
